More than one record can exist for a structure, and the calls need not agree. The source made the active and inactive calls. How the source made its calls: active means hit-call score of the fitted dose curve at least 0.9, where 1 is the maximum; inactive means score below 0.9.
Legend:
[1] = ATG_ISRE_CIS: Attagene CIS-FACTORIAL HepG2 Assay for human Interferon Regulatory Factor 1 (IRF1) binding to an Interferon-Stimulated Response Element (ISRE) (AID 2282948); conditions: HepG2 ISRE cis-reporter (Attagene), mRNA transcription readout; actives raise or lower the signal
How it was run: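 Signal reflects induction or loss of ISRE-linked reporter mRNA in transiently transfected HepG2 cells after a 24 h treatment, detected by fluorescent RT-PCR fragments on capillary electrophoresis and normalised to DMSO.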

[2] = ATG_M_32_CIS: Attagene CIS-FACTORIAL HepG2 Assay for M32 Transcription Factor (Internal Marker) (AID 2282949); conditions: HepG2 Attagene cis-factorial M32 reporter, mRNA; actives raise or lower the signal;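 further: background control marker of the multiplexed CIS panel rather than a real target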
How it was run: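 Using DMSO as baseline, bidirectional curve fits were applied to reporter mRNA signals. These came from transiently transfected HepG2 cells exposed for 24 h, with RNA analysed by RT-PCR, FAM primer extension, HpaI digestion and CE.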

[3] = ATG_M_06_CIS: Attagene CIS-FACTORIAL HepG2 Assay for M06 Transcription Factor (Internal Marker) (AID 2282950); conditions: HepG2 Attagene CIS-FACTORIAL M06 internal marker reporter; actives raise or lower the signal
How it was run: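 Steps: transfect HepG2 with multiplexed cis-element reporter constructs; dose chemical 24 h; extract RNA with DNase treatment; reverse-transcribe, PCR-amplify, 6-FAM label, HpaI digest; separate fragments by capillary electrophoresis. Activity fitted both directions versus DMSO.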

[4] = target: Hepatocyte nuclear factor 6 (Homo sapiens) (UniProt Q9UBC0); assay: ATG_HNF6_CIS: Attagene CIS-FACTORIAL HepG2 Assay for human Hepatocyte Nuclear Factor 6 (HNF6) (AID 2282952); conditions: HepG2 Attagene cis-factorial HNF6 reporter transcription; actives raise or lower the signal
Hepatocyte nuclear factor 6 (Homo sapiens), sequence (Q9UBC0 whole entry, looked up, the tested form may be a part): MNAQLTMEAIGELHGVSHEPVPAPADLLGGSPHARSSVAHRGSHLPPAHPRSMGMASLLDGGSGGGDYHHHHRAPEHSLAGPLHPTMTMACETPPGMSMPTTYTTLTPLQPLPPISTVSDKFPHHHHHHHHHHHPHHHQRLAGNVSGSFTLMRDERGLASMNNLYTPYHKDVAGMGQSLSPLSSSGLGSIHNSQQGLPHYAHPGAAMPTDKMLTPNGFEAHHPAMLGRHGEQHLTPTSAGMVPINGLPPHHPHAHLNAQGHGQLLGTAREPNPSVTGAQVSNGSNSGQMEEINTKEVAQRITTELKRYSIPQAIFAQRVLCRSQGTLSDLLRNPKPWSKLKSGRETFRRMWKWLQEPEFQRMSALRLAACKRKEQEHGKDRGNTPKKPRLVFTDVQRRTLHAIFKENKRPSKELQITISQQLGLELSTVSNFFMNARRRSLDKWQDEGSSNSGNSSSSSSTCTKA
How it was run: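 Readout: fluorescent reporter-transcript fragments resolved by capillary electrophoresis after RT-PCR, reflecting endogenous factor activity in transfected HepG2. Exposure 24 h. Gain or loss of signal fitted bidirectionally against DMSO.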

[5] = ATG_MRE_CIS: Attagene CIS-FACTORIAL HepG2 Assay for human Metal Responsive Element (MRE) (AID 2282954); conditions: HepG2 MRE cis-reporter transcription, Attagene multiplex; actives raise or lower the signal
How it was run: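 Readout: capillary electrophoresis of 6-FAM-labelled, HpaI-digested RT-PCR reporter products. System: HepG2 cells carrying transient multiplexed cis reporters, dosed 24 h. Analysis: bidirectional fit, DMSO baseline.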

[6] = target: Paired box protein Pax-6 (Homo sapiens) (UniProt P26367); assay: ATG_Pax6_CIS: Attagene CIS-FACTORIAL HepG2 Assay for human Paired Box 6 (PAX6) (AID 2282956); conditions: HepG2 CIS-FACTORIAL PAX6 reporter transcription, RNA readout; actives raise or lower the signal
Paired box protein Pax-6 (Homo sapiens), sequence (P26367 whole entry, looked up): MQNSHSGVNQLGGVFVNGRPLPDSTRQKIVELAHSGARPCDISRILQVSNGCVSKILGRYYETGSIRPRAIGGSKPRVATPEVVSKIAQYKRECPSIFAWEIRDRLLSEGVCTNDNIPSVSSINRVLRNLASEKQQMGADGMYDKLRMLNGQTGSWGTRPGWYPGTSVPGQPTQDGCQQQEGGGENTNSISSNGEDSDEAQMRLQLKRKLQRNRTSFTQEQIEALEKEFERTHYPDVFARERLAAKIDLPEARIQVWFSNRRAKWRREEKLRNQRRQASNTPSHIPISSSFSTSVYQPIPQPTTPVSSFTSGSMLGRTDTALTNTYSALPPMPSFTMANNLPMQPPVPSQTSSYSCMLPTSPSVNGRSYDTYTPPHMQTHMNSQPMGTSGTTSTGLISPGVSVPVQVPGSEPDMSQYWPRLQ
How it was run: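 Values derive from bidirectional curve fitting of reporter mRNA signal relative to DMSO. HepG2 cells bearing transfected cis-regulated MRTUs were exposed for 24 h; transcripts were read by RT-PCR and capillary electrophoresis.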

[7] = target: Hypoxia-inducible factor 1-alpha (Homo sapiens) (UniProt Q16665); assay: ATG_HIF1a_CIS: Attagene CIS-FACTORIAL HepG2 Assay for human Hypoxia Inducible Factor 1 (HIF1A) (AID 2282951); conditions: HepG2 Attagene cis-factorial HIF1a reporter transcription; actives raise or lower the signal
Hypoxia-inducible factor 1-alpha (Homo sapiens), sequence (Q16665 whole entry, looked up): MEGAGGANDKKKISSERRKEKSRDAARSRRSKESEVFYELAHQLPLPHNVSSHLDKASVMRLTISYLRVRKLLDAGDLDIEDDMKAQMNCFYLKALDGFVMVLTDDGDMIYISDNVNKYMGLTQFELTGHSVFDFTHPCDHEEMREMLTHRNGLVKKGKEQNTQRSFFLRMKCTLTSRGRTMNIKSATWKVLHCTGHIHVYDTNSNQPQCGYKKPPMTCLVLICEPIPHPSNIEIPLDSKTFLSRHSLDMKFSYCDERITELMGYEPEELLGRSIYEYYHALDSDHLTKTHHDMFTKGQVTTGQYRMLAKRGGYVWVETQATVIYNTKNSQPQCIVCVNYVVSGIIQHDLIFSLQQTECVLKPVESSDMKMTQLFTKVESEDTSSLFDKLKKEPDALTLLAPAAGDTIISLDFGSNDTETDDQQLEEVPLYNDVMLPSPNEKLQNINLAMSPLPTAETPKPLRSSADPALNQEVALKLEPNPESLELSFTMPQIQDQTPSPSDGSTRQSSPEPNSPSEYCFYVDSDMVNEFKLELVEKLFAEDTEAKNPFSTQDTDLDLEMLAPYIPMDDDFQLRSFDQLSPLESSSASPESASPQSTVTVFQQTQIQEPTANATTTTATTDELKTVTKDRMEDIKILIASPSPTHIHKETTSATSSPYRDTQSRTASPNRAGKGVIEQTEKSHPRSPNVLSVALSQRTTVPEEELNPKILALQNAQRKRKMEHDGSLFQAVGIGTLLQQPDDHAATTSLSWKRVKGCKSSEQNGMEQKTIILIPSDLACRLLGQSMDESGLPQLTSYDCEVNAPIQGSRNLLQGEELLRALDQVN
How it was run: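 HepG2 cells transiently transfected with multiplexed cis-promoter reporter units; reporter mRNA read 24 h after dosing by RT-PCR, 6-FAM primer-extension labelling, HpaI digestion and capillary electrophoresis. Bidirectional fit versus DMSO baseline.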

[8] = target: Heat shock factor protein 1 (Homo sapiens) (UniProt Q00613); assay: ATG_HSE_CIS: Attagene CIS-FACTORIAL HepG2 Assay for human Heat Shock Transcription Factor 1 (HSE) (AID 2282953); conditions: HepG2 HSE cis-reporter, Attagene RNA transcription; actives raise or lower the signal
Heat shock factor protein 1 (Homo sapiens), sequence (Q00613 whole entry, looked up, the tested form may be a part): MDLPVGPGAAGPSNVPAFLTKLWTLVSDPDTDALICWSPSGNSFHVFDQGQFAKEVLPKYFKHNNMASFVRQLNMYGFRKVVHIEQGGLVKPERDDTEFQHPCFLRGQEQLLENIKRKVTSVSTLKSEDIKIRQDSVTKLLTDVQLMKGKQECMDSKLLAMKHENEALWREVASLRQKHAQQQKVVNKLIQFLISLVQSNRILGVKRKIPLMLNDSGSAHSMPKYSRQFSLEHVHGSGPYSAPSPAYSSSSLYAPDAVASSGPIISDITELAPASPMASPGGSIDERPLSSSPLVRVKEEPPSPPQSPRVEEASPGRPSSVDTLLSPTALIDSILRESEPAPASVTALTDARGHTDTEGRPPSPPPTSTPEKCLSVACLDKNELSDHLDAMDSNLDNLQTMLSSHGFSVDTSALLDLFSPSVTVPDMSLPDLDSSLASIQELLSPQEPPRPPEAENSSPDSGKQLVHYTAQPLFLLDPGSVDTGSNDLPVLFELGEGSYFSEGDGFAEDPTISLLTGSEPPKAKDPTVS
How it was run: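 Cells were transfected with cis-element-driven reporter constructs, dosed for 24 h, then total RNA was reverse-transcribed and reporter cDNA amplified, FAM-labelled and digested with HpaI. Fragments were resolved by capillary electrophoresis; gain or loss was fitted against DMSO.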

[9] = ATG_PBREM_CIS: Attagene CIS-FACTORIAL HepG2 Assay for human Phenobarbital-responsive Enhancer Module (PBREM) (AID 2282955); conditions: HepG2 PBREM cis-reporter, Attagene multiplexed transcription; actives raise or lower the signal
How it was run: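 HepG2 cells transiently transfected with multiple cis-regulated reporter transcription units; endogenous factor activity at the PBREM element measured as reporter mRNA 24 h after dosing, via RT-PCR and capillary electrophoresis of fluorescent fragments; bidirectional fitting versus DMSO.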

Measured: AC50

CC(C)NCC(O)c1ccc(O)c(O)c1 (stereo not given)
inactive: [1] | [2] | [3] | [4] | [5] | [6]

CC(=O)O
inactive: [1] | [2] | [3] | [7] | [4] | [5] | [6]

Oc1ccc(O)cc1
inactive: [1] | [2] | [3] | [4] | [8] | [5] | [9] | [6]

CCCC[C@H]1CN(CC2CCOCC2)C(=O)OC12CCN(C1(C)CCN(C(=O)c3c(C)ncnc3C)CC1)CC2
inactive: [1] | [2] | [3] | [7] | [4] | [5] | [9] | [6]

CC(N)=O
active: [8] 133 µM
inactive: [1] | [2] | [3] | [4] | [8] | [5] | [6]

CCC(C)N(C)C(=O)c1cc2ccccc2c(-c2ccccc2Cl)n1 (stereo not given)
inactive: [2] | [3] | [4]
active: [1] 89 µM | [8] 101 µM | [5] 97.4 µM | [6] 63 µM

CCCCCCC(CCCCCCCCCCC(=O)OCC(COC(C)=O)OC(C)=O)OC(C)=O (stereo not given)
inactive: [1] | [2] | [3] | [7] | [4] | [5] | [6]
active: [8] 90.7 µM

O=C1NC(=O)C(c2ccccc2)(c2ccccc2)N1
inactive: [1] | [2] | [3] | [4] | [8] | [5] | [9] | [6]

CC(=O)OC1CC(C)OC(C)O1 (stereo not given)
inactive: [1] | [2] | [3] | [7] | [4] | [5] | [9] | [6]

Cc1cn([C@H]2C=C[C@@H](CO)O2)c(=O)[nH]c1=O
inactive: [1] | [2] | [3] | [4] | [8] | [5] | [9] | [6]

CCc1nc(N)nc(N)c1-c1ccc(Cl)cc1
inactive: [3] | [8] | [9]
active: [1] 100 µM | [2] 174 µM | [4] 100 µM | [5] 100 µM | [6] 46 µM

CS(=O)(=O)c1ccc([C@@H](C[C@H]2CCC(=O)C2)C(=O)Nc2cnccn2)cc1Cl
inactive: [1] | [2] | [3] | [7] | [4] | [5] | [9] | [6]

CN(C)C(=O)NC1(c2ccccc2)CCN(CC[C@@]2(c3ccc(F)c(F)c3)CN(C(=O)c3ccccc3)CCO2)CC1
active: [7] 47.9 µM | [5] 57.9 µM
inactive: [1] | [2] | [3] | [4] | [8] | [6]

O=C(O)c1cccnc1
inactive: [1] | [2] | [3] | [7] | [8] | [5] | [9] | [6]

CC(C)OC(=O)C(C)(C)Oc1ccc(C(=O)c2ccc(Cl)cc2)cc1
active: [1] 49 µM | [5] 43.6 µM | [6] 27.7 µM
inactive: [2] | [3] | [4] | [8] | [9]

CC(C)COC(=O)CCCCC(=O)OCC(C)C
inactive: [1] | [2] | [3] | [7] | [4] | [8] | [5] | [6]

CCCCCCCCCC[N+](C)(C)[O-]
inactive: [1] | [2] | [3] | [7] | [4] | [8] | [5] | [6]

Cc1c(C)c2c(c(C)c1O)CCC(C)(COc1ccc(CC3SC(=O)NC3=O)cc1)O2 (stereo not given)
active: [5] 17.4 µM
inactive: [1] | [2] | [3] | [7] | [4] | [9] | [6]

COC(=O)CCC(=O)OC
inactive: [1] | [2] | [3] | [7] | [4] | [5] | [9] | [6]

CC(=O)CC(c1ccccc1)c1c(O)c2ccccc2oc1=O (stereo not given)
inactive: [1] | [2] | [3] | [7] | [4] | [5] | [6]

NC=O
inactive: [1] | [2] | [3] | [7] | [4] | [8] | [5] | [6]

CC(=O)OCC(COC(C)=O)OC(C)=O
inactive: [1] | [2] | [3] | [7] | [4] | [8] | [5] | [6]

N[C@@H](Cc1c[nH]c2ccccc12)C(=O)O
active: [7] 27.3 µM
inactive: [1] | [2] | [3] | [4] | [8] | [5] | [6]

Oc1ccccc1O
inactive: [1] | [2] | [3] | [4] | [8] | [5] | [9] | [6]

CCCCOC(=O)CCCCC(=O)OCCCC
inactive: [1] | [2] | [3] | [7] | [4] | [8] | [5] | [6]

From PubChem BioAssay (EPA / NIEHS)
